In PubChem BioAssay (NCATS):
Unmarked numbers belong to inactive results. Results filed as inconclusive are left out. Activity calls are given as the source filed them. Unless noted, calls come from the whole dose curve; as a rule, active = well fitted curve in either direction with a large enough effect (not every such curve was filed as active); inconclusive = small, poorly fitted or top-dose-only effect, or another doubt; inactive = flat fitted curve, though single readings scatter.

Assays:
[1] = biological target: Lysosomal acid glucosylceramidase (Homo sapiens) (UniProt P04062); test: Glucocerebrosidase-p2 (AID 348; in the data active = potency below about 10 µM; note: potency is the fitted concentration of half-maximal effect); settings: purified GBA, blue fluorogenic substrate, 40 min
Lysosomal acid glucosylceramidase (Homo sapiens), sequence (P04062 whole entry, looked up): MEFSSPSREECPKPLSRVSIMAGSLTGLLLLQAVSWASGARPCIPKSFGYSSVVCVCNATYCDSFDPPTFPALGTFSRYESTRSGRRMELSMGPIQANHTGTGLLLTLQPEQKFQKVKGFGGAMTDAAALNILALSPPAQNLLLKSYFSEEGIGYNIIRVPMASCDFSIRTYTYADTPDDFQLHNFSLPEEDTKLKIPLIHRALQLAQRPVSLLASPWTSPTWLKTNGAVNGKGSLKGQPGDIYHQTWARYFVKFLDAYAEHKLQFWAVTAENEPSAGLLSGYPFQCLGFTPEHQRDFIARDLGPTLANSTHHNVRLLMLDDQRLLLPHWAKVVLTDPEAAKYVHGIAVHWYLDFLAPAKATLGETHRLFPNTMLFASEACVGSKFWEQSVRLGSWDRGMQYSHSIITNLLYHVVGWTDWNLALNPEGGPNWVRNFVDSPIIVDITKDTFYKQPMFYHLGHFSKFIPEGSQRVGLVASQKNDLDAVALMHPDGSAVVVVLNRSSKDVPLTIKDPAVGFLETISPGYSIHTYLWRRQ
Summary of the method: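 Normal human glucocerebrosidase (0.2 nM) with blue fluorogenic substrate (80 uM final) in citrate/phosphate pH 5.9 with 10mM sodium taurocholate, 0.01% tween-20; 40 min RT, NaOH/glycine stop; fluorescence Ex 365/Em 440; AC50 from a titration from 0.6 nM upwards.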

[2] = AP1 Signaling Pathway (AID 357); settings: ME-180 AP-1-bla reporter, EGF-induced, beta-lactamase ratio, 5 h; at 7.69 µM (top of the series) unless noted; note: % is set by controls: 0 for no effect and ±100 for the full control effect
Summary of the method: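 ME-180 cells with beta-lactamase reporter under AP-1 response element, stimulated with EC50 EGF; compounds tested in titration series, 5 h at 37 °C. CCF4 substrate added 2.5 h at room temperature; 460/530 nm emission ratio gave %activity and AC50.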

[3] = biological target: Cytochrome P450 1A2 (Homo sapiens) (UniProt P05177); test: p450-cyp1a2 (AID 410; calls by dose curve; note: potency is the fitted concentration of half-maximal effect;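 for activity change, negative = inhibition: -100% = full effect of reference inhibitor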); settings: recombinant CYP1A2, luciferin-ME demethylation, luminescence; series mostly up to 11.4 µM
Cytochrome P450 1A2 (Homo sapiens), sequence (P05177 whole entry, looked up): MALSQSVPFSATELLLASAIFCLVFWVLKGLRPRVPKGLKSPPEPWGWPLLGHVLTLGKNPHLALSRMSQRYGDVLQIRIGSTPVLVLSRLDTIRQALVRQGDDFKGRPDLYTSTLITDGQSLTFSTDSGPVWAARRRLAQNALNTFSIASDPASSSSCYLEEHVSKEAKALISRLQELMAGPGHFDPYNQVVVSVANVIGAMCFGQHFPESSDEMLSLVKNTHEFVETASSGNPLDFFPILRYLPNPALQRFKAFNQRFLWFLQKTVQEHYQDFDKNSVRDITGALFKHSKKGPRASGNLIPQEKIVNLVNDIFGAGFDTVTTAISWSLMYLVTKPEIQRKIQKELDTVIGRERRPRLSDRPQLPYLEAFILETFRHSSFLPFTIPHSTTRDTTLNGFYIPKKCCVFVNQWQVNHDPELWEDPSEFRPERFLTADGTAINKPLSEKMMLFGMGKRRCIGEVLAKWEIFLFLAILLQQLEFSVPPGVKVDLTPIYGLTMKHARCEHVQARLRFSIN
Summary of the method: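 Luminescent demethylation readout: Luciferin-ME (100uM, equal to Km) turned over by 20nM CYP1A2 for 60 min at room temperature after NADPH regeneration addition, following 10 min compound preincubation. Normalization used 57 uM furafylline as full inhibition.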

[4] = NFAT Signaling Pathway (AID 444); settings: Jurkat NFAT-bla M1, carbachol, beta-lactamase ratio, 5 h; at 7.69 µM (top of the series) unless noted;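 note: carbachol stimulus at about its EC50 of 1 µM final; % is set by controls: 0 for no effect and ±100 for the full control effect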
Summary of the method: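 Jurkat cells carrying an NFAT-driven β-lactamase reporter and co-transfected muscarinic M1 receptor were treated with compound plus carbachol (1 uM final, an EC50 level) for 5 h at 37 °C. CCF4 loading followed for 1 h at RT; 460/530 nm ratio gave %activity.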

[5] = Stat Signaling Pathway (AID 446); settings: ME-180 (cervical carcinoma) SIE beta-lactamase reporter, IL-6 stimulated, 5 h; at 7.69 µM (top of the series) unless noted;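 note: ME-180 cervical cancer cells given 40 pM IL-6 alongside compound; SIE-controlled beta-lactamase reporter measured as 460/530 nm FRET emission ratio; % is set by controls: 0 for no effect and ±100 for the full control effect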
Summary of the method: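 FRET read-out (405 nm excitation, 460/530 nm emission) of a beta-lactamase reporter under a STAT-inducible element in ME-180 cervical carcinoma cells. Cells with compound receive 40 pM IL-6 for 5 h. Values are normalised to AC90 stimulation and AC90 JAK-inhibitor controls.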

[6] = biological target: Glucocorticoid receptor (Homo sapiens) (UniProt P04150); test: GR-GFP Redistribution (AID 450;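 active = compounds whose dose series gives a full or clear partial fitted curve of increased nuclear translocation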; note: potency is the fitted concentration of half-maximal effect); settings: U2OS GR-GFP nuclear translocation, laser cytometry, 2 h
Glucocorticoid receptor (Homo sapiens), sequence (P04150 whole entry, looked up, the tested form may be a part): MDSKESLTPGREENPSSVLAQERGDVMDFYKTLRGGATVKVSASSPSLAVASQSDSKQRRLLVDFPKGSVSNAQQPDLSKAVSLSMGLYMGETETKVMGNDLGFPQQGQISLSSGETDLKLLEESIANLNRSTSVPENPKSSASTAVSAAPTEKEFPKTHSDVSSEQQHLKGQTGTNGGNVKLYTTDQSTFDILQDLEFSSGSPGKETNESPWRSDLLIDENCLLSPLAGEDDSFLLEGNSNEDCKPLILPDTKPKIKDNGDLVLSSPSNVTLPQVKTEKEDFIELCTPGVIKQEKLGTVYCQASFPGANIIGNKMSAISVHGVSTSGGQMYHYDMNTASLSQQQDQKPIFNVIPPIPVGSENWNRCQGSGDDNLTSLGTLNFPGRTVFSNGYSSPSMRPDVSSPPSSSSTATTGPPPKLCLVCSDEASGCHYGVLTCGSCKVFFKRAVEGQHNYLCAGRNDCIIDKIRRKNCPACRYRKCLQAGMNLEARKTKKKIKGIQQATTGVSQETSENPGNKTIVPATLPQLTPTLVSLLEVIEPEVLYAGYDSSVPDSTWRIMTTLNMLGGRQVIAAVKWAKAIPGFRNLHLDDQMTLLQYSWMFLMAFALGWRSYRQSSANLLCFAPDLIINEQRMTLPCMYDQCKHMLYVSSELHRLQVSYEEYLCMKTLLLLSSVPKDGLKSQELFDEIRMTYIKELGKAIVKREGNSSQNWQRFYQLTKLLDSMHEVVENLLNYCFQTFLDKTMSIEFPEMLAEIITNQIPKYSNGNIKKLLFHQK

[7] = biological target: Glucocorticoid receptor (Homo sapiens) (UniProt P04150); test: GR-EFC Redistribution (AID 451; calls by dose curve; note: potency is the fitted concentration of half-maximal effect); settings: CHO-K1 GR-EFC translocation, beta-gal luminescence, 2 h
Summary of the method: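 CHO-K1 cells stably expressing nuclear-localized β-gal enzyme acceptor and GR fused C-terminally to the enzyme donor fragment; ligand-driven nuclear translocation restores β-gal by complementation. Compounds titrated up to 46 uM final, 2 h at 37 °C; luminescence read.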

[8] = biological target: Mitogen-activated protein kinase 10 (Mus musculus) (UniProt Q61831); test: JNK3 AlphaScreen Assay (AID 530); settings: JNK3 lysate, c-Jun phosphorylation; series mostly up to 11.4 µM;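 note: kinase came from lysate of stimulated human HepG2 cells; signal reports phosphorylation of biotinylated GST-cJun 1-79 at Ser73 with 10 µM ATP; % is set by controls: 0 for no effect and ±100 for the full control effect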
Summary of the method: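 Phosphorylation of biotinylated GST-cJun(1-79) at Ser73 is measured by AlphaScreen proximity luminescence. Enzyme is JNK3 in HepG2 lysates activated with interleukin-1beta and tumor necrosis factor alpha; ATP is 10 uM final.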

[9] = biological target: 3',5'-cyclic-AMP phosphodiesterase 4B (Homo sapiens) (UniProt Q07343); test: qHTS Assay for Inhibitors of PDE-IV (AID 607; active = well fitted activation curve with a large enough effect in the main read-out, with a control signal flat, not every such curve was filed as active; note: % of control where 0% means no effect); settings: HEK293 ACTOne CNG channel cells, membrane potential fluorescence; series mostly up to 22.9 µM
3',5'-cyclic-AMP phosphodiesterase 4B (Homo sapiens), sequence (Q07343 whole entry, looked up): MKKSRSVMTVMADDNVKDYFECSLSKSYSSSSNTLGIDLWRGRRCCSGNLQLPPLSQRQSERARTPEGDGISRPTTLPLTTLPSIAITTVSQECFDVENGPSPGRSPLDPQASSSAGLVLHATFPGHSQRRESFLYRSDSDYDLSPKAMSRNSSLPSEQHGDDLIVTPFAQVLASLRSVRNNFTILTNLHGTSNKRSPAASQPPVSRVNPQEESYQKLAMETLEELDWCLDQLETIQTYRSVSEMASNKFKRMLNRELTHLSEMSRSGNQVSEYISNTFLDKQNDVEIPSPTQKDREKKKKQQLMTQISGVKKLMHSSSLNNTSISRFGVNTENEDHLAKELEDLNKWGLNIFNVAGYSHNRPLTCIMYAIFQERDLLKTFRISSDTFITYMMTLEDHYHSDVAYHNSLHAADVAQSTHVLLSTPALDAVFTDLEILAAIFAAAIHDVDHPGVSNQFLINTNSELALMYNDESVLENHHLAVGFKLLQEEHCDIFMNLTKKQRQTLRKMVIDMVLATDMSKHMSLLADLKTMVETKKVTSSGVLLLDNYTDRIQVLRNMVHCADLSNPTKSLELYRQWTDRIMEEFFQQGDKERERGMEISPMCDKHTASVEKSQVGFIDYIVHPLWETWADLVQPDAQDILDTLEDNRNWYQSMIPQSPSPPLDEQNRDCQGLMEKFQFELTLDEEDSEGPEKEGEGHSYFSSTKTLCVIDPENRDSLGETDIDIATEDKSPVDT
Summary of the method: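 Cell-based read-out of cAMP via a modified cyclic nucleotide-gated channel and membrane potential dye (535/590 nm) in HEK293 cells expressing PDE4 endogenously. Compounds tested up to 22.9 uM final; 100 uM RO 20-1724 reference.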

Compound | Potency [1] | activity change, negative = inhibition [2] | Potency [3] | activity change, negative = inhibition [4] | activity, negative = inhibition [5] | Potency [6] | Potency [7] | Potency [8] | Potency [9] | activity change, negative = inhibition [3]
COc1ccc(C[N+](C)(C)N)cc1OC | > 11.4 µM | 0.59% | inactive | -4.71% | 7.15% | > 46 µM | > 9.22 µM | inactive | inactive | –
NC(N)=NC(N)=Nc1ccccc1 (tested in a mixture with another compound) | > 11.4 µM | -4.98% | 3.16 µM (active) | 10.5% | 1.58% | > 46 µM | > 9.22 µM | inactive | inactive | –
Cc1cc2nc3[nH]c4c(Cl)cc(Cl)cc4c3nc2cc1C | > 11.4 µM | -14% | 0.631 µM (active) | 11.6% | -5.45% | > 46 µM | > 9.22 µM | inactive | inactive | –
CCOc1ccccc1Nc1ccc(N)cc1S(=O)(=O)O | > 11.4 µM | 6.02% | – | -5.87% | -1.52% | > 46 µM | > 9.22 µM | inactive | inactive | -12.6% [at 2.29 µM]
O=C(O)/C=C\C(=O)Nc1ncn[nH]1 | > 11.4 µM | 8.44% | inactive | 2.25% | 2.6% | > 46 µM | > 9.22 µM | inactive | inactive | –
N#CC(CC(=O)O)=C(c1ccccc1)c1ccccc1 | > 11.4 µM | 6.62% | – | -1.1% | 1.35% | > 46 µM | > 9.22 µM | inactive | inactive | -14.5% [at 2.29 µM]
NCC(=O)Nc1ccc(Cl)cc1C(=O)c1ccc[nH]1 | > 11.4 µM | -2.05% | 3.16 µM (active) | -24.8% | -3.02% | > 46 µM | > 9.22 µM | inactive | inactive | –
O=C(N/N=C\c1cccc(O)c1)c1ccncc1 | > 11.4 µM | -2.52% | inactive | -7.01% | 4.22% | > 46 µM | > 9.22 µM | inactive | inactive | –
O=C(O)[C@@H]1CCN(Cc2oc(CO)cc(=O)c2O)C1 | > 11.4 µM | 6.76% | 10 µM (active) | -8.96% | 16.1% | > 46 µM | > 9.22 µM | inactive | inactive | –
C[C@@](O)(CNS(=O)(=O)c1ccccc1)c1ccccc1 | > 11.4 µM | 0.078% | inactive | 3.96% | -0.864% | > 46 µM | > 9.22 µM | inactive | inactive | –
O=C(O)c1cc(=O)[nH]c(=S)[nH]1 | > 11.4 µM | -9.52% | – | 5.67% | 6.7% | > 46 µM | > 9.22 µM | inactive | inactive | -10.7% [at 2.29 µM]
O=C(O)C/C(=C\c1ccccc1)C(=O)O | > 11.4 µM | 7.15% | inactive | -2.46% | 10.5% | > 46 µM | > 9.22 µM | inactive | inactive | –
COc1ncc2nc(-c3ccc(Cl)cc3)c(=O)n(C[C@H]3CCCO3)c2n1 | > 11.4 µM | -1.85% | 0.501 µM (active) | -7.47% | -9.41% | > 9.22 µM | > 46 µM | inactive | inactive | –
O=C1c2ccccc2C(=O)N1C[C@]1(C(=O)O)NCCS1(=O)=O | > 11.4 µM | -0.765% | – | 7.39% | -1.43% | > 46 µM | > 9.22 µM | inactive | inactive | -5.5% [at 2.29 µM]
N=C(N)CCNC(=O)[C@@H]1CCC(N)=N1 | > 11.4 µM | 4.22% | – | 3.47% | 1.16% | > 46 µM | > 9.22 µM | inactive | inactive | -3.4% [at 2.29 µM]
